The panel holds about 79,000 compounds, 15% with a hit somewhere; the sample as a whole holds those more often. A number with no mark means an inactive call. Calls of active or inactive are those of the source. Rule as the data show it: active = growth inhibition above about 70%; inactive = the rest.

Assay [1] is described as follows: NCI Yeast Anticancer Drug Screen. Data for the rad50 strain (AID 155).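 Also: 0% = growth of vehicle-only cultures of the same strain.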 Conditions: S. cerevisiae rad50 strain growth inhibition; at 50.0 µM; hits give high values. The gist of the method: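 Genetically altered yeast (DNA repair pathway); compound treatment; growth inhibition vs vehicle ctrl.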
The nature of assay [2]: NCI Yeast Anticancer Drug Screen. Data for the mec2-1 strain (AID 157). Conditions: S. cerevisiae mec2-1 strain, at 50.0 µM, hits give high values. The gist of the method: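 Compounds were applied to mec2-1 yeast cells. Their growth was then compared with that of vehicle-treated cultures to give growth inhibition.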
The nature of assay [3]: NCI Yeast Anticancer Drug Screen. Data for the sgs1 mgt1 strain (AID 161).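 Also: 0% = growth of cultures given vehicle only.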 The note with it: S. cerevisiae sgs1 mgt1 strain, at 50.0 µM, hits give high values. In outline: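 Yeast cells carrying a defined DNA-repair defect were exposed to test compounds. Growth inhibition was measured relative to vehicle-treated controls.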
Assay [4] can be described thus: NCI Yeast Anticancer Drug Screen. Data for the cln2 rad14 strain (AID 165).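 Also: 0% = growth equal to vehicle treated cultures.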 Conditions: S. cerevisiae cln2 rad14 strain, at 50.0 µM, hits give high values. In outline: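 Strain: cln2 rad14 yeast, altered in cell cycle control and DNA damage repair. Read-out: growth inhibition vs vehicle.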
Assay [5] can be described thus: NCI Yeast Anticancer Drug Screen. Data for the bub3 strain (AID 167). The note with it: S. cerevisiae bub3 mutant strain, at 50.0 µM, hits give high values. In outline:
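Yeast carrying a defined mutation is treated with each compound, and growth is compared with that of vehicle-exposed cells to give inhibition.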

A short description of assay [6]: NCI Yeast Anticancer Drug Screen. Data for the mlh1 rad18 strain (AID 175). The note with it: S. cerevisiae mlh1 rad18 strain growth inhibition; at 50.0 µM; hits give high values. In outline:
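A repair-deficient yeast strain is exposed to test compound, and growth is scored relative to vehicle-treated controls.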

Consider `COc1ccc(N2C(=O)CSC2=S)cc1`, for which the growth inhibition is 58.6% in assay [1]; 0% in assay [2]; 24.1% in assay [3]; -9.15% in assay [4]; -4.85% in assay [5]; 33.1% in assay [6].

`O=C(CCc1ccccc1)NC(=S)Nc1cc(C(F)(F)F)ccc1Cl`: the growth inhibition is 13.2% in assay [1]; 14.2% in assay [2]; 33.5% in assay [3]; -41.8% in assay [4]; -8% in assay [5]; 34.9% in assay [6].

Regarding `COCCCC(NC(=O)C(CC(C)C)NC(=O)OCc1ccc(OC)cc1)C(=O)OC` (stereo not drawn), the growth inhibition was -9.6% in assay [1]; -12.9% in assay [2]; -2.25% in assay [3]; 6.6% in assay [4]; -9.1% in assay [5]; 7.8% in assay [6].

`Cc1cccc(C(C)C)c1NC(=O)/C(Cc1c([N+](=O)[O-])cccc1[N+](=O)[O-])=N/NC(=O)CC#N`: the growth inhibition in assay [1] was -0.15%; in assay [2], -3.6%; in assay [3], 13.8%; in assay [4] it was 11.2%; in assay [5], -23.2%; in assay [6], 4.8%.

In the case of `CCN(CC)c1ccc(NCC(O)c2cc(Cl)ccc2OC)cc1` (stereo not drawn), the growth inhibition in assay [1] was -11.8%; in assay [2] it was -5.75%; in assay [3], 15.6%; in assay [4] it was 22.8%; in assay [5], -6.3%; in assay [6], -1.65%.

With `C1CSCCCSCCSCCCSC1`, the growth inhibition was -15.1% in assay [1]; -9.45% in assay [2]; 3.6% in assay [3]; 5.3% in assay [4]; 0.2% in assay [5]; 4.45% in assay [6].

Consider `CC1=CCCC(C)(C)C1/C=C/C(C)=N/NC(=O)Nc1ccccc1` (stereo not drawn), for which the growth inhibition in assay [1] was 32.2%; in assay [2], -6.2%; in assay [3], 0.25%; in assay [4] it was -8.85%; in assay [5], 8.85%; in assay [6], 16.4%.

Regarding `Clc1ccc(Cl)s1`, the growth inhibition in assay [1] is 34.5%; in assay [2] it was 3.55%; in assay [3], 20.3%; in assay [4], 18.6%; in assay [5], 14%; in assay [6], 26.1%.

Take `Nc1ncnc2nc(N=Nc3ccc(S(=O)(=O)O)cc3)[nH]c12`: the growth inhibition was 4.25% in assay [1]; -21.1% in assay [2]; -1.2% in assay [3]; -23.4% in assay [4]; -6.35% in assay [5]; -6.75% in assay [6].

For `Cc1ccc(C2=CC(=O)/C(=C\C(=O)c3ccc(Br)cc3)O2)c(C)c1`, the growth inhibition in assay [1] is 76.8% (active); in assay [2] it was 77.8% (active); in assay [3] it was 62.1%; in assay [4] it was 34.8%; in assay [5] it was 52.2%; in assay [6], 71.9% (active).

As for `COc1cc(OC)c2c(c1)OC(c1ccccc1)CC2=O` (stereo not drawn), the growth inhibition in assay [1] was -3.3%; in assay [2], 3.05%; in assay [3], -18.2%; in assay [4], 2.25%; in assay [5], 13.8%; in assay [6], 11.8%.

Turning to `Cc1c(C#N)c(=N)oc2ccccc12`, the growth inhibition is 7.9% in assay [1]; 7.35% in assay [2]; 22.8% in assay [3]; 14.5% in assay [4]; 18.1% in assay [5]; -31.5% in assay [6].

As to `CC(Oc1ccccc1)C(=O)NNC(=O)OC(C)(C)C` (stereo not drawn), the growth inhibition in assay [1] was -0.3%; in assay [2], -21.9%; in assay [3], -10.7%; in assay [4] it was -0.75%; in assay [5] it was -18.6%; in assay [6] it was 3.9%.

`COc1ccc(CC(N)C(N)=O)cc1` (stereo not drawn): the growth inhibition was -6.25% in assay [1]; -0.65% in assay [2]; -4% in assay [3]; -12% in assay [4]; -0.3% in assay [5]; 6.5% in assay [6].

For the compound `CCN(CC)Cc1cc(OC)c(OC)c(OC)c1`, the growth inhibition in assay [1] is -8.3%; in assay [2] it was -14.5%; in assay [3], -6.6%; in assay [4], -50.9%; in assay [5] it was 7%; in assay [6] it was -18.1%.

Regarding `CC(O)CN(Cc1ccccc1)CC(C)O` (stereo not drawn), the growth inhibition in assay [1] was 8.1%; in assay [2], 28.9%; in assay [3], -6.7%; in assay [4], -22.9%; in assay [5], -3.5%; in assay [6] it was -14.9%.

For the compound `CCOC(=O)c1sc2nc(-c3ccccc3)nn2c1CBr`, the growth inhibition is 17.1% in assay [1]; 3.95% in assay [2]; 11.9% in assay [3]; 24.1% in assay [4]; 18.6% in assay [5]; 49.4% in assay [6].

`CSC1NC(c2ccc(Cl)cc2)=C(C#N)C(=O)N1C1OCC(OC(C)=O)C(OC(C)=O)C1OC(C)=O` (stereo not drawn): the growth inhibition in assay [1] is -10%; in assay [2], -23.6%; in assay [3], -24.2%; in assay [4], -3.85%; in assay [5] it was -8.6%; in assay [6], -8.8%.

As for `Cc1c(Cl)ccc2nc3ccccc3nc12`, the growth inhibition was 32.4% in assay [1]; 18.8% in assay [2]; 12.7% in assay [3]; -4.85% in assay [4]; 61.6% in assay [5]; 34.5% in assay [6].

With `Nc1[nH]n(-c2ccccc2)c(=O)c1C1c2ccccc2Sc2ccccc21`, the growth inhibition is 8.7% in assay [1]; 11.2% in assay [2]; 16.4% in assay [3]; -66.6% in assay [4]; 15.2% in assay [5]; 16.2% in assay [6].

Regarding `CCCCCCOC(=O)CCBr`, the growth inhibition in assay [1] was 5%; in assay [2] it was 2.35%; in assay [3], -3.15%; in assay [4], -4.55%; in assay [5], 4.55%; in assay [6], 1.4%.

With `C/C=C(\CC)C(C)(C#N)C(=O)OCC` (stereo not drawn), the growth inhibition in assay [1] was -13.3%; in assay [2], -33.3%; in assay [3], -21.2%; in assay [4] it was -3.45%; in assay [5], -27.8%; in assay [6] it was -29.1%.

Consider `C=CCC(C)C(=O)NNC(=O)C(C)CC=C` (stereo not drawn), for which the growth inhibition was -11.8% in assay [1]; -9.15% in assay [2]; -1.85% in assay [3]; -13.3% in assay [4]; -12.2% in assay [5]; 11.8% in assay [6].

In the case of `O=C(CCN1C(=O)c2ccccc2C1=O)c1cnc[nH]1`, the growth inhibition was 13.8% in assay [1]; 16.9% in assay [2]; 13.4% in assay [3]; -4.5% in assay [4]; 2.6% in assay [5]; 10.4% in assay [6].

On to `CCCCCCCCOC(=O)Nc1cccc2ccccc12`, for which the growth inhibition in assay [1] was -12.8%; in assay [2], -11.2%; in assay [3] it was -2.6%; in assay [4] it was -39.7%; in assay [5], -4.35%; in assay [6], -9.2%.

For `COc1cc(/C=C2\SC(=S)N(/C=C(/C#N)C(=O)c3ccc4ccccc4c3)C2=O)cc(OC)c1OC`, the growth inhibition was 21.3% in assay [1]; 11.8% in assay [2]; 53.4% in assay [3]; 3.45% in assay [4]; 27.2% in assay [5]; 31.4% in assay [6].

On to `c1cc2c3c(c1)ccc1cccc(c13)C2`, for which the growth inhibition was 39.6% in assay [1]; -26.2% in assay [2]; 12.8% in assay [3]; 11.9% in assay [4]; 24.6% in assay [5]; 27.1% in assay [6].

On to `Cc1noc(N)c1Sc1ccc(Br)cc1`, for which the growth inhibition in assay [1] is 98.7% (active); in assay [2], 98.8% (active); in assay [3], 99% (active); in assay [4] it was 98.5% (active); in assay [5], 98.8% (active); in assay [6], 99.1% (active).

Take `C[CH2][Sn]([CH2]C)([O]C(=O)c1ccc(F)cc1)[O][Sn]([CH2]C)([CH2]C)[O]C(=O)c1ccc(F)cc1`: the growth inhibition was -7.3% in assay [1]; -2.8% in assay [2]; -16.4% in assay [3]; 23.6% in assay [4]; 12.6% in assay [5]; -9.05% in assay [6].

`O=C1N/C(=N\OCCc2ccccc2)CC(NOCCc2ccccc2)N1` (stereo not drawn): the growth inhibition in assay [1] is -0.2%; in assay [2], 18.8%; in assay [3] it was 2.25%; in assay [4], -11.6%; in assay [5], 40.5%; in assay [6], 7.5%.

Take `CC(=O)NC(C)C#N` (stereo not drawn): the growth inhibition was -15.4% in assay [1]; -14.1% in assay [2]; -0.2% in assay [3]; -4% in assay [4]; -8.7% in assay [5]; 5.55% in assay [6].

On to `CC(C)C1OC2(CCCCC2)OCC1(C)C` (stereo not drawn), for which the growth inhibition in assay [1] was 23.2%; in assay [2], 14.8%; in assay [3] it was 8.25%; in assay [4], -8.35%; in assay [5], 21.1%; in assay [6] it was 23.4%.

Turning to `O=C(O)C(O)C(O)C(O)C(O)C(O)CO.[NH-]C1CCCCC1[NH-].[Pt+2]` (stereo not drawn), the growth inhibition in assay [1] was -18.3%; in assay [2], 4.4%; in assay [3], -30.4%; in assay [4], 7.4%; in assay [5], 6.15%; in assay [6], -49.5%.

As to `Cc1cccc(/C=C/C(=O)C(C)CN(C)C)c1` (stereo not drawn), the growth inhibition in assay [1] is 41.4%; in assay [2] it was 15.6%; in assay [3], 63%; in assay [4], 30.4%; in assay [5], 28.6%; in assay [6] it was 39.5%.

With `c1ccc(-c2c(-c3ccc4c(c3)CCCC4)c(-c3ccccc3)c3c(c2-c2ccccc2)-c2cccc4cccc-3c24)cc1`, the growth inhibition in assay [1] was -4.15%; in assay [2], 2.8%; in assay [3], -2.45%; in assay [4], 13.3%; in assay [5], -2.9%; in assay [6], 2.75%.

For the compound `COc1ccc(NC(=O)NCc2cccc(Cl)c2)cc1`, the growth inhibition in assay [1] was 2.6%; in assay [2], 35.4%; in assay [3] it was 32%; in assay [4] it was -8.4%; in assay [5], -9.15%; in assay [6], 44.1%.

Turning to `O=CC(O)CO` (stereo not drawn), the growth inhibition in assay [1] was 10.4%; in assay [2] it was 9.5%; in assay [3], 11.9%; in assay [4] it was 3.95%; in assay [5], 8.65%; in assay [6] it was -5.2%.

`c1ccc(-c2oc3ccccc3c2-c2ccc(OCCN3CCCC3)cc2)cc1`: the growth inhibition in assay [1] was 99.5% (active); in assay [2], 99.6% (active); in assay [3] it was 99.7% (active); in assay [4] it was 99.3% (active); in assay [5] it was 99.3% (active); in assay [6], 99.5% (active).

Source of the values: PubChem BioAssay (NCI).
